The values below come from PubChem BioAssay (NCATS).

The nature of assay [1]: qHTS of pediatric cancer cell lines to identify multiple opportunities for drug repurposing: Confirmatory screen for BT-12 cells (AID 1347112). Note: nearly all actives have a fitted effect of over 55% in size. Note: potency is the fitted concentration of half-maximal effect. To be noted: BT-12 rhabdoid tumor cells, viability; series mostly up to 45.9 µM. An outline of the steps:
(§1)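 Cells (500-1,000/well) in growth media were settled 5 h at 37 degrees C, then given compounds for 48 h. Viability was read as CellTiter-Glo luminescence. Primary runs used MIPE at 11 points (0.78 nM-46 µM) and NPC at 8 points (0.59 nM-46 µM); follow-ups used 11 points.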
Background: Quantitative high-throughput screening tests each substance at several concentrations.

Assay [2] in a line: qHTS of pediatric cancer cell lines to identify multiple opportunities for drug repurposing: Confirmatory screen for DAOY cells (AID 1347114). Note: nearly all actives have a fitted effect of over 65% in size. Note: potency is the fitted concentration of half-maximal effect. To be noted: DAOY medulloblastoma cells viability, cytotoxicity qHTS; series mostly up to 45.9 µM. An outline of the steps: (§2)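 Viability measured as metabolically active cells via CellTiter-Glo luminescence following 48 hours of compound exposure, 11-point dilutions in confirmatory testing. 500-1,000 cells/well plated 5 hours before dosing; controls were DMSO and 2.3 µM bortezomib.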

Assay [3] can be described thus: qHTS of pediatric cancer cell lines to identify multiple opportunities for drug repurposing: Confirmatory screen for SJ-GBM2 cells (AID 1347116). Note: nearly all actives have a fitted effect of over 60% in size. Note: potency is the fitted concentration of half-maximal effect. The settings on record: SJ-GBM2 glioblastoma cells, viability; series mostly up to 45.9 µM. In short, it runs like this:
as §2

Assay [4] can be described thus: qHTS of pediatric cancer cell lines to identify multiple opportunities for drug repurposing: Confirmatory screen for U-2 OS cells (AID 1347122). Note: nearly all actives have a fitted effect of over 65% in size. Note: potency is the fitted concentration of half-maximal effect. The settings on record: U-2 OS osteosarcoma cell viability; series mostly up to 45.9 µM. In short, it runs like this: as §1
Assay [5] is described as follows: qHTS of pediatric cancer cell lines to identify multiple opportunities for drug repurposing: Confirmatory screen for Rh18 cells (AID 1347125). Note: nearly all actives have a fitted effect of over 55% in size. Note: potency is the fitted concentration of half-maximal effect. To be noted: Rh18 rhabdomyosarcoma cells, viability; series mostly up to 45.9 µM. An outline of the steps: as §1
The subject of assay [6] is Zika virus NS2B-NS3 protease. The experiment in a line: Primary screen GU AMC qHTS for Zika virus inhibitors (AID 1347154). Note: nearly all actives have a fitted effect of over 70% in size. To be noted: Zika NS2B-NS3 unlinked protease, AMC fluorogenic substrate; series mostly up to 54.1 µM. An outline of the steps:
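Unlinked Zika NS2B hydrophilic domain/NS3 protease domain noncovalent complex (25 nM final) in 10 mM Tris-HCl pH 8.0, 0.01% Tween 20, with AMC peptide substrate. Fluorescence (ex 340, em 450 nm) change over 15 min, room temperature; percent inhibition fitted to 4-parameter Hill equation.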

A short description of assay [7]: qHTS of pediatric cancer cell lines to identify multiple opportunities for drug repurposing: Confirmatory screen for LAN-5 cells (AID 1347113). Note: nearly all actives have a fitted effect of over 65% in size. Note: potency is the fitted concentration of half-maximal effect. To be noted: LAN-5 neuroblastoma cell viability; series mostly up to 45.9 µM. An outline of the steps:
as §1

The nature of assay [8]: qHTS of pediatric cancer cell lines to identify multiple opportunities for drug repurposing: Confirmatory screen for MG 63 (6-TG R) cells (AID 1347119). Note: nearly all actives have a fitted effect of over 55% in size. Note: potency is the fitted concentration of half-maximal effect. To be noted: MG-63 (6-TG resistant) osteosarcoma viability; series mostly up to 45.9 µM. In short, it runs like this: as §1
A short description of assay [9]: qHTS of pediatric cancer cell lines to identify multiple opportunities for drug repurposing: Confirmatory screen for Rh41 cells (AID 1347123).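 Note: 48 h compound exposure; nearly all actives have a fitted effect of over 60% in size.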 Note: potency is the fitted concentration of half-maximal effect. The settings on record: Rh41 rhabdomyosarcoma cells, viability/cytotoxicity qHTS; series mostly up to 45.9 µM. In short, it runs like this:
as §1

Assay [10] in a line: qHTS of pediatric cancer cell lines to identify multiple opportunities for drug repurposing: Confirmatory screen for NB-EBc1 cells (AID 1347115).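 Note: cells exposed to compound for 48 h before the viability read; nearly all actives have a fitted effect of over 45% in size.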 Note: potency is the fitted concentration of half-maximal effect. The settings on record: NB-EBc1 neuroblastoma cells, viability (cytotoxicity); series mostly up to 45.9 µM. In short, it runs like this:
as §1

Assay [11] in a line: qHTS of pediatric cancer cell lines to identify multiple opportunities for drug repurposing: Confirmatory screen for Rh30 cells (AID 1347126). Note: nearly all actives have a fitted effect of over 55% in size. Note: potency is the fitted concentration of half-maximal effect. To be noted: Rh30 rhabdomyosarcoma cell viability; series mostly up to 45.9 µM. In short, it runs like this: as §1
Assay [12] can be described thus: qHTS of pediatric cancer cell lines to identify multiple opportunities for drug repurposing: Confirmatory screen for Saos-2 cells (AID 1347127). Note: nearly all actives have a fitted effect of over 60% in size. Note: potency is the fitted concentration of half-maximal effect. To be noted: Saos-2 osteosarcoma cell viability; series mostly up to 45.9 µM. In short, it runs like this: as §1
Assay [13] is described as follows: qHTS of pediatric cancer cell lines to identify multiple opportunities for drug repurposing: Confirmatory screen for OHS-50 cells (AID 1347128). Note: potency is the fitted concentration of half-maximal effect. To be noted: OHS-50 osteosarcoma cells viability; series mostly up to 45.9 µM. In short, it runs like this: as §1
A short description of assay [14]: qHTS of pediatric cancer cell lines to identify multiple opportunities for drug repurposing: Confirmatory screen for control Hh wild type fibroblast cells (AID 1347121). Note: nearly all actives have a fitted effect of over 70% in size. The settings on record: viability qHTS; series mostly up to 45.9 µM. In short, it runs like this: as §1
Assay [15] has as its system Zika virus NS2B-NS3 protease (unlinked). The assay can be described thus: Optimization of GU AMC qHTS for Zika virus inhibitors: Unlinked NS2B-NS3 protease assay (AID 1347151). Note: nearly all actives have a fitted effect of over 80% in size. To be noted: recombinant ZIKV NS2B-NS3 protease, fluorogenic AMC substrate; series mostly up to 52.5 µM. In short, it runs like this: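 Unlinked protease (25 nM final); buffer 10 mM Tris-HCl pH 8.0 + 0.01% Tween 20; AMC substrate; 15 min RT, dark; Δfluorescence normalized to no-inhibitor/no-enzyme controls; 4-parameter Hill fit.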

Inconclusive results are not listed. The source made the active and inactive calls. Calls come from the whole dose curve; as a rule, active = well fitted curve in the direction sought with a large enough effect; inconclusive = small, poorly fitted or top-dose-only effect, or another doubt; inactive = no such curve, though single readings can be large; an effect the other way counts as inactive or inconclusive.

Turning to `Clc1ccc(C(Cn2ccnc2)OCc2ccc(Sc3ccccc3)cc2)c(Cl)c1` (stereo not drawn), the Potency in assay [1] was 29.3 µM (active); in assay [2] it was 18.5 µM (active); in assay [4], 18.5 µM (active). Further, the Potency result in assay [3], in [5] and in assay [6] was “inactive” each time.

For the molecule `Cc1ccc(Nc2nccc(N(C)c3ccc4c(C)n(C)nc4c3)n2)cc1S(N)(=O)=O`, the Potency entry in assay [7], in assay [8] and in [6] was “inactive” in each case. Besides, the Potency is 18.5 µM (active) in [4] and 10.4 µM (active) in assay [9].

`CCCCc1ccc2nc(NC(=O)OC)[nH]c2c1`: the Potency in assay [7] was 8.27 µM (active); in assay [2] it was 0.185 µM (active); in assay [10] it was 1.47 µM (active); in assay [3] it was 3.29 µM (active); in [8], 0.185 µM (active); in assay [4], 0.329 µM (active). Also, the Potency was 0.131 µM (active) in [9]; 8.27 µM (active) in [5]; 9.27 µM (active) in [11]; 0.233 µM (active) in assay [12]; 0.329 µM (active) in assay [13]. Further, in [6], the Potency result is “inactive”.

On to `CCN(CCO)CCCC(C)Nc1ccnc2cc(Cl)ccc12` (stereo not drawn), for which the Potency entry in assay [1], in assay [2], in assay [10], in assay [8], in assay [14] and in assay [4] was “inactive” in each case. Besides, the Potency entry in assay [9], in assay [5], in assay [11], in assay [12], in assay [13] and in assay [6] was “inactive” each time.

Consider `Cc1ccc(NC(=O)c2ccc(CN3CCN(C)CC3)cc2)cc1Nc1nccc(-c2cccnc2)n1`, for which the Potency in assay [2] was 16.5 µM (active). Moreover, the Potency result in [10], in [3], in assay [8], in assay [14], in assay [4] and in assay [9] was “inactive” in each case. For the same molecule, the Potency entry in assay [5], in assay [11] and in assay [12] was “inactive” each time.

For `CS(=O)(=O)OCCCCOS(C)(=O)=O`, the Potency result in assay [1], in [2], in assay [10], in assay [8], in [14] and in [4] was “inactive” in each case. Further, the Potency result in [9], in assay [5], in [11] and in assay [13] was “inactive” each time.

On to `c1cnc2cc3c(cc2n1)C1CNCC3C1`, for which the Potency result in [1], in assay [7], in assay [2], in [10], in assay [8] and in [14] was “inactive” throughout. Further, the Potency entry in assay [4], in assay [9], in assay [13], in assay [15] and in [6] was “inactive” each time.

Consider `CCOc1cc(CC(=O)N[C@@H](CC(C)C)c2ccccc2N2CCCCC2)ccc1C(=O)O`, for which the Potency entry in assay [1], in assay [7], in assay [2], in [3], in [14] and in assay [4] was “inactive” throughout. Also, the Potency result in assay [9], in assay [5], in [11], in assay [12], in assay [13] and in assay [6] was “inactive” in each case.
